Source: PubChem (The Scripps Research Institute Molecular Screening Center)
ADAM10 inh = human ADAM10 inhibitors, primary screen, biochemical, QFRET, HTS | recombinant ADAM10, EDANS/DABCYL FRET peptide cleavage, 3 h | inhibition, % at 7 µM | 370,000 tested, 0.62% active | Disintegrin and metalloproteinase domain-containing protein 10 (Homo sapiens), O14672;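 active = inhibition above a per-campaign cutoff equal to the mean of compounds falling between control-based bounds plus 3 SD, cut at about 20% in these data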;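 note: 0% = DMSO wells while the 100% control is not disclosed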
PLCb3 inh = human PLC-beta3 inhibitors, primary screen, biochemical, fluorescence; Purified PLC-beta3, fluorogenic substrate; inhibition, % at 12.2 µM; 370,000 tested, 0.18% active; in the data active = inhibition above about 11%;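 note: 0% = median of compound wells on plate and 100% = full blocker control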
KLK7 zymogen act = proKLK7 zymogen activators, primary screen, biochemical, fluorescence intensity | purified proKLK7, EDANS-DABCYL substrate fluorescence; 100% is mature enzyme control, 0% vehicle | activation, % at 7 µM | 370,000 tested, 0.9% active;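 active = activation above the mean of all tested compounds plus 3 SD, computed per campaign excluding outliers beyond control limits, cut at about 13% in these data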
ADAM17 inh = ADAM17 inhibitors, primary screen, biochemical, QFRET | recombinant ADAM17, EDANS/DABCYL FRET peptide cleavage | inhibition, % at 6.95 µM | 370,000 tested, 0.83% active | AID 720648, 2013;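 active = inhibition above the mean of compounds lying between control limits plus 3 SD, set per campaign, cut at about 8.5% in these data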;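 note: 0% = DMSO-only wells as the low control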
Target sequence (P78536 215-824 limits assumed): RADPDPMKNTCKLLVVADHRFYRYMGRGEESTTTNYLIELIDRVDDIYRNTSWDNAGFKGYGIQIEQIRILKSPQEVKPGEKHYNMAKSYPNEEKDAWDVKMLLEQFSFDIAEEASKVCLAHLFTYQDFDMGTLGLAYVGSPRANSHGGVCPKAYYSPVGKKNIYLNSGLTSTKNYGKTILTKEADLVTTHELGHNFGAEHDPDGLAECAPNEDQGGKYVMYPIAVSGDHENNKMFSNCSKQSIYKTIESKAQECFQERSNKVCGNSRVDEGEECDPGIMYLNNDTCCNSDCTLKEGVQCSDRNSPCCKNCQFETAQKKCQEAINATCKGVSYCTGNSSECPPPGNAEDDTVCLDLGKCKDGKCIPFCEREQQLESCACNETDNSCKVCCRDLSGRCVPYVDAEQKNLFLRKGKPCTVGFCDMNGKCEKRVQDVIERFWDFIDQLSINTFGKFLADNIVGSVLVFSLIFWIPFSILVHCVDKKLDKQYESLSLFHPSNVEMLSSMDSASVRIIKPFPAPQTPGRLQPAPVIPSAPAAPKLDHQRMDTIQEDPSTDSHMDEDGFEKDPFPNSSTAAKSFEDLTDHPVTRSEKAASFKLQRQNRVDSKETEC
PLCg1 inh = PLC-gamma1 enzyme inhibitors, primary screen, biochemical, fluorescence, purified enzyme; fluorogenic substrate; 370,000 tested, 0.84% active; inhibition, % at 12.2 µM; 1-phosphatidylinositol 4,5-bisphosphate phosphodiesterase gamma-1 (Homo sapiens), P19174
PLCgamma1 ctr = PLC-gamma1 enzyme inhibitors, counter-screen for PLC-beta3 inhibitor project, biochemical, fluorescence; shares compounds with PLCg1 inh; purified PLC-gamma1, fluorogenic substrate; inhibition, % at 12.3 µM; 3,300 tested, 3.1% active
PLCb3 confirm = PLC-beta3 inhibitor confirmation, biochemical, fluorescence, purified enzyme. fluorogenic substrate fluorescence. inhibition, % at 12.3 µM. shares compounds with PLCg1 inh. AID 743261, 2014. 3,300 tested, 1% active; in the data active = inhibition above about 11%
Active calls of the source: *; x = not tested or not shown. Sampled rows, rich in hits. Any-hit rate of the full collection: about 2.9%. Cut-off read from the data, not from the text of the source, unless noted: active = inhibition above about 9.5%; inactive = the rest.

SMILES | ADAM10 inh | PLCb3 inh | KLK7 zymogen act | ADAM17 inh | PLCg1 inh | PLCgamma1 ctr | PLCb3 confirm
Cc1ccc(S(=O)(=O)NCC2NCCc3ccccc32)cc1 (stereo unspecified) | -17.4 | -25.0 | -0.7 | -6.8 | -22.1 | x | x
COc1ccc(OC)c(NC(=O)COc2coc(CN3CCCc4ccccc43)cc2=O)c1 | -5.2 | -5.6 | -0.4 | -1.0 | 17.3* | -7.5 | -5.2
Cc1ccc(N=C2NC(=O)/C(=C/c3cccnc3)S2)c(C)c1 | 5.8 | -2.2 | 0.1 | 1.6 | 2.8 | x | x
CCOC(=O)c1c(NC(=O)COC(=O)c2ccccc2NC)sc(C(=O)N(C)C)c1C | -154.4 | -155.1 | -7.2 | -55.7 | -106.6 | x | x
COc1ccccc1CNC(=O)Cn1nc(C(F)(F)F)cc1C | -7.9 | -4.2 | 1.1 | -1.9 | -3.0 | x | x
COC(=O)c1ccc(N2C(c3cc(OC)cc(OC)c3)=Cc3ccc(-c4cnc(OC)nc4)cc3C2CC(=O)C2CC2)cc1 (stereo unspecified) | -91.7 | -71.9 | -0.1 | -26.9 | -51.0 | x | x
COc1ccc(NC(=O)CN(C)C2CCCCC2)c([N+](=O)[O-])c1 | -14.0 | -1.2 | -0.5 | -5.1 | 12.0* | 2.3 | 2.6
c1ccc(-c2nnc(SCC3CCCO3)nc2-c2ccccc2)cc1 (stereo unspecified) | 4.7 | 4.2 | -0.3 | 0.4 | 1.0 | x | x
O=[N+]([O-])c1ccccc1Nc1ccccc1[N+](=O)[O-] | 1.7 | 3.6 | 0.8 | -4.3 | 10.1* | 2.1 | 2.4
CCNc1nc(SC(C)C(=O)Nc2ccccc2)nc(N2CCOCC2)n1 (stereo unspecified) | -5.7 | 0.4 | 0.0 | -4.9 | -1.0 | x | x
Cc1ccc(NC(=O)C2CCN(S(=O)(=O)c3ccccc3)CC2)cc1 | 4.8 | -5.0 | 0.6 | 2.8 | 1.3 | x | x
COc1ccc(N2CCN(C3CCCN(C(=O)CN4CCCC4=O)C3)CC2)cc1 (stereo unspecified) | -2.7 | -6.8 | -0.1 | -5.1 | 9.8* | -5.1 | -4.3
COc1ccc(-c2cn3cc(C)ccc3n2)cc1F | -218.3 | -15.8 | 1.4 | -70.0 | -15.1 | x | x
COc1ccc(/C=C2\SC(N3CCc4ccccc4C3)=NC2=O)cc1OC | -30.9 | -57.0 | -2.1 | -8.2 | -49.2 | x | x
Cc1cccc(OCC(O)Cn2c(=N)n(Cc3ccccc3)c3ccccc32)c1 (stereo unspecified) | 8.9 | 0.9 | 0.1 | -18.1 | 11.6* | 0.3 | -6.2
CC1Cc2ccccc2N1C(=O)CN1CCN(Cc2ccccc2)CC1 (stereo unspecified) | 2.2 | 0.5 | 0.1 | 2.3 | 9.8* | -3.9 | -0.8
CN(CC(=O)Nc1ccc(F)c(F)c1F)C1CCCCC1 | -4.0 | 2.4 | -0.1 | 4.0 | 10.5* | -5.0 | -3.5
COCCCNC(=O)CC1C[C@H](C(=O)N(C(C)C)C(C)C)[C@@]2(C)c3[nH]c4ccccc4c3CCN2C1=O (stereo partly specified) | 4.2 | 2.8 | 1.2 | 4.8 | 1.2 | x | x
Cc1ccc(S(=O)(=O)N(C)CCCC(=O)N2CCN(C=O)CC2)cc1 | -0.8 | 11.3* | -0.2 | 3.9 | 10.5* | -1.0 | 5.6
COc1ccc(-c2cc(C3CCNCC3)[nH]n2)cc1 | 1.4 | -1.1 | 0.5 | 7.6 | 16.4* | 8.3 | 1.3
Cc1[nH]c2ccccc2c1C(=O)C(=O)N1c2ccccc2CC1C (stereo unspecified) | -6.8 | -8.3 | -0.5 | -4.2 | -0.4 | x | x
O=C(CN1C(=O)C(=O)N(C2CCCC2)C1=O)NCCc1ccc(F)cc1 | -14.4 | -0.7 | -0.1 | -6.2 | -9.5 | x | x
COc1cc(NS(=O)(=O)c2ccc(NC(=O)NC3CCCCC3)cc2)nc(OC)n1 | 1.2 | 3.5 | 0.1 | 6.5 | 10.3* | -5.1 | 0.3
CCOC(=O)c1ccc(NC(=O)c2ccc(NC(=O)c3ccccc3)cc2)cc1 | -7.8 | -19.5 | -0.3 | -5.4 | -2.1 | x | x
CN1C(=O)SC(Nc2ccccc2)C1=O (stereo unspecified) | 9.5 | 7.7 | -0.6 | 1.9 | 9.5* | -0.6 | 1.9
SMILES | ADAM10 inh | PLCb3 inh | KLK7 zymogen act | ADAM17 inh | PLCg1 inh | PLCgamma1 ctr | PLCb3 confirm
COc1ccc(S(=O)(=O)N(C)C[C@H]2OCCCC[C@@H](C)Oc3ccc(NC(=O)CCC(F)(F)F)cc3C(=O)N([C@H](C)CO)C[C@@H]2C)cc1 | -0.9 | 6.5 | -0.5 | -1.3 | 1.4 | x | x
Cn1c(=O)n(C)c2cc([N+](=O)[O-])c(N3CCN(S(C)(=O)=O)CC3)cc21 | 16.9 | 10.2 | 0.6 | 7.8 | 6.6 | x | x
O=C(Oc1ccc2c(c1)OCC2=O)c1ccc(Cl)cc1 | -9.5 | -20.9 | 0.6 | 0.9 | -15.1 | x | x
CC(=O)Nc1c(C)nn(-c2ccc(C)c(C)c2)c1C | 4.5 | 2.1 | 0.4 | 2.2 | 9.6* | -4.5 | -2.3
CCn1c(CNc2ccc(C)cc2)nnc1SCC(N)=O | 4.7 | 5.4 | -0.6 | 2.4 | 9.7* | -2.5 | -0.4
Cn1cccc1C(=O)OCC(=O)Nc1cccc(S(=O)(=O)N2CCOCC2)c1 | 12.6 | 0.4 | -0.4 | 0.1 | 11.1* | -4.5 | -1.4
CCN1C(=O)/C(=C2\SC(=S)N(c3c(C)n(C)n(-c4ccccc4)c3=O)C2=O)c2ccccc21 | 0.0 | 11.0* | 0.9 | 3.0 | 7.5 | -0.6 | -1.3
CCN(CC)CCc1nc(-c2ccccc2)no1 | 7.7 | 9.2 | -0.6 | 7.1 | 10.8* | -2.0 | 2.1
CC1CCN(C(=O)CN2C(=O)NC(c3ccccc3)(c3ccccc3)C2=O)CC1 | -4.3 | 2.1 | -0.3 | 5.2 | 12.9* | -6.3 | -1.1
O=[N+]([O-])c1cccnc1SCc1ccccc1 | 4.4 | 0.4 | 0.1 | 5.5 | 15.0* | 2.2 | 0.3
CC(O)[C@H]1CN=C(N)N1CCc1cc(C(F)(F)F)cc(C(F)(F)F)c1 (stereo partly specified) | -6.2 | 4.0 | -0.5 | -7.6 | -2.9 | x | x
CCn1c(SCC(=O)Nc2ccc(OC)c(OC)c2)nnc1-c1cccs1 | 5.1 | 9.7 | 0.3 | 4.3 | 12.4* | -3.0 | -3.6
COc1ccc(Cl)cc1C(=O)NCc1ccco1 | 4.6 | -5.3 | 0.4 | 5.2 | 12.7* | -5.3 | -0.5
CC(C)(C)[C@H]1C=C(C(=O)N2CCOCC2)O[C@@H](OCc2ccc(CO)cc2)C1 | 3.6 | -2.0 | 0.9 | -4.1 | 3.8 | x | x
CCCS(=O)(=O)NC(=O)C1(C)CCN(C(=O)c2cc(C)nn2C(C)(C)C)C1 (stereo unspecified) | 1.7 | -0.1 | 1.0 | 5.0 | 9.8* | -1.8 | 0.3
CCC(OC(=O)c1ccco1)C(=O)NCc1ccc2c(c1)OCO2 (stereo unspecified) | 2.3 | -5.1 | 0.0 | -0.5 | 2.8 | x | x
Cc1ccc(/C=C/C(=O)O)cc1S(=O)(=O)N1CCc2ccccc2C1 | 1.9 | 3.2 | -0.5 | 0.8 | 11.4* | 4.8 | 1.6
